The results in this text go back to PubChem BioAssay (NCATS).

The structures appear in SMILES notation. Results filed as inconclusive are left out. Active and inactive are the calls of the source. The call rests on the fitted dose curve; in most records, active means well fitted cell-killing curve with a large enough effect; inconclusive means small, poorly fitted or top-dose-only effect, or effect the other way; inactive means no such curve, though single readings can be large or run the other way.
Potency means the concentration at half of the fitted maximal effect.

The nature of this assay: Quantitative High-Throughput drug screen in 47 multiple myeloma cell lines against the NCATS MIPE library collection: KMS27_JCRB cell viability assay (AID 1918970). Further: nearly all actives have a fitted effect of over 30% in size. The settings on record: KMS27 myeloma cells, CellTiter-Glo ATP viability, 48 h; series mostly up to 45.8 µM; viability (% of DMSO): at the top concentration. The source says: PI: Beverly A. Mock Ph.D.
Laboratory of Cancer Biology and Genetics,
Center for Cancer Research, National Cancer Institute,
National Institute of Health, Bethesda, Maryland
Drug resistance and disease progression are common in multiple myeloma (MM) patients, underscoring the need for new therapeutic combinations. […] We hypothesized that effective combinations would reduce MYC expression and enhance p16 activity. […] These preclinical data identify potentially useful drug combinations for evaluation in drug-resistant MM and reveal potential mechanisms of combined drug sensitivity.
Described herein is the primary MIPE qHTS used to cherrypick compounds. Validated compounds were then further tested for potential synergistic activiy.
[1] Peat TJ, Gaikwad SM, Dubois W, Gyabaah-Kessie N, Zhang S, Gorjifard S, Phyo Z, Andres M, Hughitt VK, Simpson RM, Miller MA, Girvin AT, Taylor A, Williams D, D'Antonio N, Zhang Y, Rajagopalan A, Flietner E, Wilson K, Zhang X, Shinn P, Klumpp-Thomas C, McKnight C, Itkin Z, Chen L, Kazandijian D, Zhang J, Michalowski AM, Simmons JK, Keats J, Thomas CJ, Mock BA. Drug combinations identified by high-throughput screening promote cell cycle transition and upregulate Smad pathways in myeloma. […] Epub 2023 Jun 24. PMID: 37356470; PMCID: PMC10408729.
SEQUENCE No. (e.g., 1, 2, 3, etc.); […] (e.g., Cells, Incubation, Reagent, etc.); VALUE and DESCRIPTION.
1; Cells; 5 uL; white, solid bottom 1536-well Greiner assay plate.
2; Compounds; 23 nL; Kalypsis pin tool (Wako USA) equipped with a 1536-well pin head to transfer to the assay plates.
3; Incubation; 48 hours; 37C incubation.
4; Reagent;5uL; CellTiter Glo (Promega).
5; Detector; 425V; Luminescence; Viewlux PerkinElmer.
NOTES (numbers refer to Sequence numbers above)
1. The cell-based screening methods employed in this study were like those previously published. Briefly, the corresponding myeloma cell lines were screened in 1,536-well plates with 500 cells, 5-uL per well for inhibition of cell viability (assessed by measuring ATP levels with CellTiterGlo).
2. NCATS MIPE 4.0 library of approved and investigational drugs were added using the Kalypsis pin tool. Wells treated with DMSO only for 100% viability and media only wells for 0% viability were used as controls.
3. The assay plates were covered and incubated for 48 hours in a 37C, 5% CO2 incubator with controlled humidity.
4. After 48 hours, CellTilter-GloTM luminescent substrate mix (Promega) reagent was added to the assay plate and plates we incubated for 5 min at room temperature.
5. Signal was measured as median relative luminescence units on a ViewLux (PerkinElmer) multiplate reader.
[1] Heske CM, Davis MI, Baumgart JT, Wilson K, Gormally MV, Chen L, Zhang X, Ceribelli M, Duveau DY, Guha R, Ferrer M, Arnaldez FI, Ji J, Tran HL, Zhang Y, Mendoza A, Helman LJ, Thomas CJ. Matrix Screen Identifies Synergistic Combination of PARP Inhibitors and Nicotinamide Phosphoribosyltransferase (NAMPT) Inhibitors in Ewing Sarcoma. Clin Cancer Res. 2017 Dec 1;23(23):7301-7311. doi: 10.1158/1078-0432.CCR-17-1121. Epub 2017 Sep 12. PMID: 28899971; PMCID: PMC6636827.
On the technique in general: Cellular ATP, detected with luciferase, serves as a proxy for viable cell number.
Consider `O=C(O)c1ccc2c(c1)nc(Nc1cccc(Cl)c1)c1ccncc12`, for which the Potency was 1.66 µM (active). Consider `CCC1=C[C@@H]2CN(C1)Cc1c([nH]c3ccccc13)[C@@](C(=O)OC)(c1cc3c(cc1OC)N(C)[C@@H]1[C@@](O)(C(=O)OC)[C@H](OC(C)=O)[C@]4(CC)C=CCN5CC[C@]31[C@@H]54)C2`, for which the Potency was 0.0047 µM (active).

For `CCOc1ccccc1OCCNC(C)Cc1ccc(OC)c(S(N)(=O)=O)c1` (stereo not given), the “viability (% of DMSO)” value is 100% (inactive). For `CC1(C)CCC(c2ccc(Cl)cc2)=C(CN2CCN(c3ccc(C(=O)NS(=O)(=O)c4ccc(N[C@H](CCN5CCOCC5)CSc5ccccc5)c(S(=O)(=O)C(F)(F)F)c4)cc3)CC2)C1`, the Potency is 0.0148 µM (active). For `Fc1cc(-c2cccc3ncc(-c4cnn(C5CCNCC5)c4)nc23)cc(F)c1CN1CCOCC1`, the Potency was 8.33 µM (active). In the case of `COc1cc(C(C)C)c2c(c1)S(=O)(=O)N(COc1cc(=O)n3cccc(OCCN4CCCCC4)c3n1)C2=O`, the Potency was 18.7 µM (active). Still for that read-out and setting: then `C[C@@H]1COC(Nc2ccc3ncnc(Nc4ccc(OCc5nccs5)c(Cl)c4)c3c2)=N1`, with 9.35 µM (active); and `CC(C)(C)c1cnc(CSc2cnc(NC(=O)C3CCNCC3)s2)o1`, with 0.209 µM (active). Turning to `COCCOc1ccc2c(c1)ncn2-c1ccc2cccc(N3CCC(N)CC3)c2n1`, the Potency was 1.66 µM (active). The same measure, in the same setting: the result for `CCN(CC)CCCCNc1ncc2cc(-c3cc(OC)cc(OC)c3)c(NC(=O)NC(C)(C)C)nc2n1` reads 16.6 µM (active); that for `CN(C)c1nc(Cc2ccc(NC(=O)c3ccc4ccccc4c3)cc2)nc(Cl)c1CC(=O)O`, 0.0526 µM (active); that for `CCn1cc(-c2ccnc3[nH]c(-c4cccc(CN(C)C)c4)cc23)c(-c2ccc(NC(=O)N(C)C)cc2)n1`, 7.43 µM (active). `Cc1cc(Nc2cc(NC(=O)c3c(Cl)cccc3Cl)ccn2)nc(N)n1`: the Potency is 0.264 µM (active). Take `Cc1nc(N)ncc1-c1nc(N2CCOCC2)c2sc(C(C)(C)O)cc2n1`: the Potency is 0.235 µM (active). For `CC1(O)CC(c2nc(-c3ccc4ccc(-c5ccccc5)nc4c3)c3c(N)nccn23)C1` (stereo not given), the Potency is 2.35 µM (active). Take `COc1cccc2nc(-c3cccs3)nc(NN3C(=O)C=C(C)C3=O)c12`: the Potency is 0.235 µM (active). `COc1c(N2C[C@@H]3CCCN[C@H]3C2)c(F)cc2c(=O)c(C(=O)O)cn(C3CC3)c12`: the Potency is 18.7 µM (active).

`CCC(=C(c1ccccc1)c1ccc(OCCN(C)C)cc1)c1ccccc1`: the Potency was 20.9 µM (active). Turning to `CCCNC(=O)Nc1ccc(Oc2ncnc3cc(OC)c(OC)cc23)cc1Cl`, the “viability (% of DMSO)” value was 119% (inactive). With `Cc1ccc(NC(=O)C2(c3ccc4c(c3)OC(F)(F)O4)CC2)nc1-c1cccc(C(=O)O)c1`, the Potency is 0.0469 µM (active). On the same count and under the same terms, then `Nc1ccccc1NC(=O)c1ccc(CNc2nccc(-c3cccnc3)n2)cc1`, with 2.64 µM (active).

As for `Cc1cn2cc(C(=O)N(C)CCO)cc(N[C@@H]3CCOc4cccc(C)c43)c2n1`, the “viability (% of DMSO)” value was 113% (inactive).

Take `Cc1ccc(-c2ncn(-c3ccc(Nc4nccc(-c5cccc(N6CCOCC6)c5)n4)cc3)n2)cn1`: the Potency is 0.0469 µM (active).

Consider `CC(C)c1cc(-c2n[nH]c(=O)n2-c2ccc3c(ccn3C)c2)c(O)cc1O`, for which the Potency was 0.0264 µM (active). As to `COC(=O)C[C@](O)(CCCC(C)(C)O)C(=O)O[C@@H]1C(OC)=C[C@]23CCCN2CCc2cc4c(cc2[C@H]13)OCO4`, the “viability (% of DMSO)” value is 154% (inactive).

With `COc1cc2c(cc1-c1c(C)noc1C)ncc1[nH]c(=O)n([C@H](C)c3ccccn3)c12`, the Potency is 3.72 µM (active). For the compound `C1=CCOCc2cc(ccc2OCCN2CCCC2)Nc2nccc(n2)-c2cccc(c2)OCC1`, the Potency is 1.48 µM (active). Consider `c1ccc2c(CCNc3ccc(Nc4ccncc4)cc3)c[nH]c2c1`, for which the Potency is 4.18 µM (active). As for `CC(C)c1ccccc1Cc1cc(C(=O)Nc2ccc(S(=O)(=O)c3ccccc3C(C)(C)C)cc2)c(O)c(O)c1O`, the “viability (% of DMSO)” value was 120% (inactive). Regarding `CCCCCN(CCC12CC3CC(CC(C3)C1)C2)C(=O)NCCCc1ccncc1`, the Potency was 4.18 µM (active). With `CC1(C)CC(=O)c2c(C(F)(F)F)nn(-c3ccc(C(N)=O)c(NC4CCC(OC(=O)CN)CC4)c3)c2C1` (stereo not given), the Potency is 0.0743 µM (active). In the case of `Nc1ncnc2c1c(-c1cccc(OCc3ccccc3)c1)cn2C1CC(CN2CCCC2)C1` (stereo not given), the Potency was 18.7 µM (active). For the compound `COc1ccc(CC2c3cc(OC)c(OC)cc3CC[N+]2(C)CCC(=O)OCCCCCOC(=O)CC[N+]2(C)CCc3cc(OC)c(OC)cc3C2Cc2ccc(OC)c(OC)c2)cc1OC` (stereo not given), the viability (% of DMSO) is 108% [at 5.15 µM] (inactive). In the case of `CC(=O)Nc1nc(C)c(-c2ccc(Cl)c(S(=O)(=O)NCCO)c2)s1`, the Potency was 1.32 µM (active). With `CC(NCc1ccc2c(c1)nc(NC(=O)c1ccc(-c3cn[nH]c3)s1)n2CC(C)(C)O)C(C)(C)C` (stereo not given), the Potency is 0.0833 µM (active).

Turning to `O=C(C=Cc1cccc(S(=O)(=O)Nc2ccccc2)c1)NO`, the Potency was 2.7 µM (active). `COc1cc(C)c(Sc2cnc(NC(=O)c3ccc(CNC(C)C(C)C)cc3)s2)cc1C(=O)N1CCN(C(C)=O)CC1` (stereo not given): the “viability (% of DMSO)” value is 131% (inactive).

As for `CN(C)CC(C)(C)CNc1nn2c(-c3ccccc3)nnc2cc1C1CCC1`, the Potency is 1.18 µM (active). For `C=CC(=O)Nc1cc2c(Nc3ccc(F)c(Cl)c3)ncnc2cc1C#CC(C)(C)N1CCN(C)CC1`, the Potency was 0.833 µM (active). In the case of `COc1ccc(C(=O)CC2(O)C(=O)Nc3c(Cl)ccc(Cl)c32)cc1` (stereo not given), the Potency is 1.05 µM (active).
